Source: PubChem BioAssay (National Center for Advancing Translational Sciences (NCATS))
TDP1 cell noCPT: qHTS for Inhibitors of human tyrosyl-DNA phosphodiesterase 1 (TDP1): qHTS in cells in absence of CPT. DT40 Tdp1-/- hTDP1 cells, no CPT, ATP luminescence, 48 h. Potency, µM (doses to about 46.2 µM), without a hit: at the highest dose activity change, negative = growth inhibition, most hits filed as inhibitors. actives 15% (n = 420,000). AID 686978, 2013; note: % is set by controls: 0 for no effect and ±100 for the full control effect; nearly all actives have a fitted effect of over 55% in size
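Readout: luminescence from CellTiter-Glo after 30 min in the dark at RT. Cells: DT40 Tdp1-/- with stable hTDP1, 400/well. Exposure: compounds alone, ≥48 hr, 37 °C.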
DT40 TDP1 CPT: growth inhibition of DT40 Tdp1-/-;hTDP1 cells with camptothecin (screen for TDP1 inhibitors); chicken DT40 Tdp1-/-;hTDP1 cells + 20 nM CPT, ATP luminescence, 48 h; Potency, µM (top dose mostly 46.2 µM), without a hit: at the top dose activity change, negative = growth inhibition, hits mostly inhibitors; actives 12% (n = 420,000); note: % is set by controls: 0 for no effect and ±100 for the full control effect; nearly all actives have a fitted effect of over 55% in size
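Cell growth measured by CellTiter-Glo luminescence after a minimum 48 h, 37 C compound exposure with 20 nM CPT in Tdp1-knockout DT40 cells stably expressing hTDP1, seeded 400/well; qHTS titration format.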
TDP1 inh: blocks human tyrosyl-DNA phosphodiesterase 1; recombinant TDP1, AlphaScreen DNA substrate cleavage; Potency, µM (highest dose often 130 µM), for the others: at the top dose activity change, negative = inhibition, hits mostly inhibitors; actives 0.28% (n = 350,000); note: % is set by controls: 0 for no effect and ±100 for the full control effect; nearly all actives have a fitted effect of over 40% in size
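Here, a 5' biotin and 3' phosphotyrosine-FITC DNA oligonucleotide reports Tdp1 activity: intact substrate bridges AlphaScreen beads, while cleavage leaves a 3' phosphate and drops signal. All incubations at room temperature.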
ClpP mod: qHTS Assay for Activators of ClpP; ATP-dependent Clp protease proteolytic subunit (Bacillus subtilis (strain 168)), P80244; purified B. subtilis ClpP, FRET peptide cleavage, 20 min; Potency, µM (highest dose often 57.5 µM), inactives show at the top dose activity change, negative = active; actives 1.9% (n = 340,000); active = well fitted falling curve with a large enough effect; inconclusive = small, poorly fitted or top-dose-only effect; inactive = no such curve, though single readings can be large or run the other way; note: the source files actives as falling curves though it sought activators and does not explain the sign; nearly all actives have a fitted effect of over 65% in size
Target sequence (P80244 whole entry, looked up): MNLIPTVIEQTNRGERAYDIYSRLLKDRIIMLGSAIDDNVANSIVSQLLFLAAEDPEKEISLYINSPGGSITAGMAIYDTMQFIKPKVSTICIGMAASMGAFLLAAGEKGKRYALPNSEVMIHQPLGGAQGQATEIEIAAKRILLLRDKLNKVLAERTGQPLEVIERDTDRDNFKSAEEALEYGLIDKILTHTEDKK
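Purified B. subtilis ClpP, 10 microg/mL final in Tris/HCl pH8 with KCl, BSA, glycerol and Tween-20, cleaved an Abz/nitrotyrosine-quenched decapeptide. Fluorescence (ex 320, em 430) was read at 0 and 20 min at room temperature. Delta was normalized to 5.8 microM ADEP and DMSO/no-enzyme controls.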
* marks the source's active call; other numbers are inactive results; ? = inconclusive; . = not tested or not shown; [ ] = another dose, or the depositor's remark. Only some compounds are listed: those with a hit (about 17% of all), similar ones and a draw of the others. Unless noted, calls come from the whole dose curve; as a rule, active = well fitted curve in the direction sought with a large enough effect; inconclusive = small, poorly fitted or top-dose-only effect, or another doubt; inactive = no such curve, though single readings can be large; an effect the other way counts as inactive or inconclusive. Potency is the fitted concentration of half-maximal effect.

SMILES	TDP1 cell noCPT	DT40 TDP1 CPT	TDP1 inh	ClpP mod
Cc1ccc(-c2nc3ccc(Cl)cn3c2Cc2cccc(Cl)c2)cc1	16µM*	?	.	-15%
O=C1OC(c2ccccc2)(c2cc(Br)ccc2O)c2ccccc21 (stereo not drawn)	?	18µM*	.	.
COCCn1c(SCC(=O)Nc2cccc(S(N)(=O)=O)c2)nc2cc(Cl)ccc2c1=O	18µM*	15µM*	5%	.
O=C(NCCc1ccccc1)C1CCCN(S(=O)(=O)c2cccc3nonc23)C1 (stereo not drawn)	?	-13%	-3%	-2%
CC1C(=O)NN=C1C(=O)N/N=C\C(Br)=C\c1ccccc1 (stereo not drawn)	15µM*	6.5µM*	8%	.
CCn1c(SCC(=O)N/N=C(/C)c2ccncc2)nc2ccccc21	?	3%	1%	.
CCCCCn1c(CN2CCN(CCO)CC2)nc2c1c(=O)n(C)c(=O)n2C	-14%	-7%	1%	1%
O=C(COC(=O)Cn1cc(C(F)(F)F)ccc1=O)Nc1ccc(Br)cc1F	-3%	-30%	-13%	25µM*
CCOc1ccc(NC(=O)CSc2oc(-c3cccs3)nc2S(=O)(=O)c2ccc(Cl)cc2)cc1	13µM*	18µM*	6%	-4%
COc1ccccc1/C=C1\SC(=S)N(CCC(=O)Nc2cc(C)on2)C1=O	?	-19%	-4%	.
O=S(=O)(c1cccc2nonc12)N1CCN(c2ccc(F)cc2)CC1	-5%	-1%	3%	-4%
CCOc1ccc2nc(N3CCCC(C(=O)NCCCN4CC(C)CC(C)C4)C3)sc2c1 (stereo not drawn)	18µM*	18µM*	4%	0%
Cc1cc(NC(=O)C2CCCN(S(=O)(=O)c3cccc4nonc34)C2)ccc1Br (stereo not drawn)	16µM*	?	2%	0%
Cc1ccc(-c2cc(C(=O)OCC(=O)N(C)c3c(N)n(Cc4ccccc4)c(=O)[nH]c3=O)c3ccccc3n2)o1	?	?	.	-1%
CCOc1ccc(N2C(=O)CC(SCc3nc4ccccc4[nH]3)C2=O)cc1 (stereo not drawn)	?	16µM*	.	.
CS(=O)(=O)N1CCc2cc(C(=O)Nc3ccc(O)cc3)ccc21	0%	6%	4%	0%
Cc1ccc(C)c(OCC(=O)N/N=C/c2c(C)nn(-c3ccccc3)c2Cl)c1C	7.3µM*	15µM*	0%	3%
O=C(O)c1cc(N2C(=O)C3C4C=CC(C4)C3C2=O)ccc1N1CCOCC1 (stereo not drawn)	10%	14%	3%	.
COc1cccc(NC(=O)c2cc(Cl)nnc2Cl)c1	8.2µM*	0.52µM*	2%	.
COc1ccc(NC(=O)c2sc3nc4c(c(-c5ccc(OC)cc5)c3c2N)C(=O)CC(C)(C)C4)cc1	13µM*	23µM*	.	1%
O=C(Nc1cccc(F)c1)C1CCN(S(=O)(=O)c2cccc3nonc23)CC1	?	?	2%	.
Cc1ccc(Nc2nc(NCCO)nc3c2cnn3C)cc1Cl	15µM*	21µM*	.	-7%
CCOc1ccc(NC(=O)C2CCN(c3nnc(C)c4c(C)n(-c5ccccc5)nc34)CC2)cc1	-26%	-14%	-8%	-17%
O=C(CSc1oc(-c2ccccc2)nc1S(=O)(=O)c1ccc(Cl)cc1)NC1CCCCC1	-14%	-3%	-6%	-3%
Cc1cc(=O)c2ccccc2[nH]1	-13%	-21%	-3%	-9%
SMILES	TDP1 cell noCPT	DT40 TDP1 CPT	TDP1 inh	ClpP mod
CCOc1ccc(-c2c(=O)n(OCc3nc4ccccc4[nH]3)c3ccccc3[n+]2[O-])cc1	23µM*	?	0%	.
O=C(O)CCc1ccc(S(=O)(=O)Nc2cc(C(F)(F)F)ccc2N2CCCC2)cc1	-16%	-15%	18µM*	1%
N#CCCN(Cc1ccccc1)C(c1ccnc2ccccc12)c1nnnn1-c1ccc2c(c1)OCCO2 (stereo not drawn)	-88%	?	.	0%
O=C(NCc1ccccc1)C(C1CC1)n1c(CSCCOc2ccccc2)nc2ccccc21 (stereo not drawn)	16µM*	?	.	-4%
CCCCC(CC)CN=C(N)NC(N)=NCCCCCCN=C(N)NC(N)=NCC(CC)CCCC (stereo not drawn)	9.2µM*	13µM*	6%	2%
O=C(CN1C(=O)C2C3C=CC(C3)C2C1=O)NCCc1ccccc1 (stereo not drawn)	23µM*	12µM*	-6%	1%
CC(=O)c1cccc(NC(=O)C2=CC(c3ccc4c(c3)OCO4)=NS(=O)(=O)N2C)c1	16µM*	?	4%	0%
C#CCOCCOCCOCCNc1nc(N2CCN(C(=O)CCCCCCCCCCNC(=O)[C@H](CCCCN)n3cc(CCO)nn3)CC2)nc(N2CCN(C(=O)CCCCCCCCCCNC(=O)[C@@H]([C@H](C)O)n3cc(C)nn3)CC2)n1	?	?	11%	3%
C=CCOc1ccc(C=CC(=O)c2c(O)c(OC)c(OC)c(OC)c2OC)cc1	16µM*	16µM*	.	-1%
Cc1ccc(NC(=O)CN2C(=O)C(c3ccc(F)cc3)=NC23CCCCC3)c(C)c1	?	?	8%	-2%
CC(C)CN1CCC(=O)N([C@H](CSc2ccccc2)Cc2ccccc2)CC1	16µM*	18µM*	.	-3%
O=C(NCCCN1CCOCC1)c1ccc(Sc2ccccc2Cl)c([N+](=O)[O-])c1	?	?	0%	1%
Cc1ccc(C(C(=O)NCC2CCCO2)N(C(=O)c2snc(C(N)=O)c2N)c2ccc3c(c2)OCCO3)cc1 (stereo not drawn)	-86%	23µM*	11%	.
COc1ccccc1N(CC(O)Cn1ccnc1C)S(=O)(=O)c1ccccc1 (stereo not drawn)	-16%	-10%	-5%	.
CCCn1c(SCC(=O)N2c3ccc(F)cc3CCC2C)nnc1-c1ccccn1 (stereo not drawn)	21µM*	?	4%	0%
CCOC(=O)c1c(NC(=O)COc2cccc(C)c2C)sc2c1CCC(CC)C2 (stereo not drawn)	-15%	8%	5%[12.3 µM]	-7%
COc1ccc(CN2CCN(Cc3cccc(Oc4ccccc4)c3)CC2)c(OC)c1OC	?	?	.	0%
CC(C)c1ccc(N(CC(=O)NC2CCCCC2)C(=O)CCC(=O)Nc2ccccn2)cc1	?	?	1%	1%
CNC(=S)SCCOc1ccccc1	-25%	-23%	.	.
Cc1ccc(CCNC(=O)C23CN(Cc4ccccc4)CC2C(c2ccc([N+](=O)[O-])cc2)=NO3)cc1 (stereo not drawn)	?	21µM*	12%	1%
